The nature of test [1]: inhibitors of TNFa-induced NFkB p65 translocation, primary screen, imaging, HUVEC, MLSMR starter and 10KST1 sets (AID 438;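 active = inhibition above 20% together with a positive visual image hit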;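 also: compound added about 3h40 before a 20 min TNFalpha stimulation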;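 as to inhibition: signal is the nuclear over cytoplasmic p65 intensity ratio per well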). Particulars: HUVEC TNFa-induced p65 nuclear translocation; cell count: measured here: nuclei count (cytotoxicity indicator), at 2.08 µM; inhibition: at 2 µM, stronger effect = higher value, 0% TNFa-plus-vehicle, 100% no-TNFa wells.
Test [2] can be described thus: reduction of polyQ htt aggregates in cells – imaging, exon1htt(103Q)mCFP cells, high-content imaging, primary screen (AID 483;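 active = visual image review flags a hit and inhibition of aggregation exceeds 20%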;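 also: compound exposure lasted 3 days before fixation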;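 as to nuclei count: percent of the per-plate median nuclei count of sample wells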). To be noted: exon1htt(103Q)mCFP cell line, aggregate imaging, at 2 µM; inhibition of aggregation: stronger effect = higher value; nuclei count: measured here: cell count, toxicity.
A short description of test [3]: endothelial E-selectin expression blockers – imaging, HUVEC, immunofluorescence, MLSMR starter and 10KST1 sets, primary screen (AID 487;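 active = visually confirmed hit in the image check and inhibition above 20%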;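 as to inhibition: signal is fraction of cell area covered by stained E-selectin grains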;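 as to nuclei count: 100% = median nuclei count of all wells on the same plate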). To be noted: HUVEC TNFalpha-induced E-selectin immunofluorescence imaging, at 2 µM; inhibition: stronger effect = higher value; nuclei count: measured here: cell number, toxicity.
Test [4] can be described thus: Primary imaging screen for DUSP6 inhibitors that restore phospho-Erk in transfected HeLa cells, chemical complementation (AID 609;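 active = compounds giving at least 50% inhibition in the cell-based MKP-3 phosphatase rescue imaging test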;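 as to inhibition: phospho-Erk level distribution per well compared with pooled transfected vehicle control wells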). To be noted: HeLa MKP-3 transfected, phospho-Erk imaging KS statistic, at 10 µM, cells stimulated with TPA for 15 min.
For test [5], the target named is Dual specificity protein phosphatase 6 (Homo sapiens) (UniProt Q16828). Described as above. Particulars: HeLa MKP-3 transfected, phospho-Erk imaging KS statistic; at 10 µM; stronger effect = higher value; cells stimulated with TPA for 15 min.
Sequence of Dual specificity protein phosphatase 6 (Homo sapiens) (Q16828 whole entry, looked up): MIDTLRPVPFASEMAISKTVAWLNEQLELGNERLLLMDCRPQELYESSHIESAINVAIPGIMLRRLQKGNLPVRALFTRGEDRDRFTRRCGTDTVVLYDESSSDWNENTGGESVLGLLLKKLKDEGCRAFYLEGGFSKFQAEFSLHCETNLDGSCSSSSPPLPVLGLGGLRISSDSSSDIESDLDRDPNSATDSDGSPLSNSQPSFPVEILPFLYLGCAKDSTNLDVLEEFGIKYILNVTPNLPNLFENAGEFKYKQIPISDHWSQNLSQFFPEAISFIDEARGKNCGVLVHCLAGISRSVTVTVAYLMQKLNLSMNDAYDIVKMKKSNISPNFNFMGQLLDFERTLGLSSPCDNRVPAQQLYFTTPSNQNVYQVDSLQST
Test [6] has as its target Voltage-gated potassium channel subunit beta-2 (Rattus norvegicus) (UniProt P62483). The test is described as follows: inhibitors of rat Kvbeta2 reductase activity – biochemical, NADPH fluorescence, primary screen (AID 622;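 active = fluorescence slope higher than the sample average by over 3 SD, cut at about -0.22 in these data, passing the limit was not always enough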;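 also: slope of raw intensity against log time taken from 70 to 1610 s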). To be noted: recombinant KvBeta, 4-cyanobenzaldehyde reduction, at 10 µM, stronger effect = higher value.
The target is the same in test [7]. Kind of test: enhancers of rat Kvbeta2 NADPH turnover – biochemical, NADPH fluorescence, primary screen (AID 623;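 active = NADPH fluorescence slope more negative than the mean of all samples by about 3 SD, 99.7% confidence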;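 also: fluorescence intensity change per second fitted from 20 to 320 s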). To be noted: Recombinant KvBeta, NADPH fluorescence decrease slope, 10 min; at 10 µM; stronger effect = lower value.
In test [8] the target is Alpha-2C adrenergic receptor (Homo sapiens) (UniProt P18825). Kind of test: compounds altering alpha2C-coupled GIRK flux – cell-based, HEK293 alpha2C/GIRK1/2, thallium flux, primary screen (AID 624;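 active = fluorescence slope after compound addition differing from the mean of all screened samples at 99.7% confidence, in either direction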;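 also: slope of fluorescence ratio to pre-addition baseline per second over 15 to 24 s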). To be noted: thallium flux BTC fluorescence, at 10 µM, actives lie on both sides.
Sequence of Alpha-2C adrenergic receptor (Homo sapiens) (P18825 whole entry, looked up): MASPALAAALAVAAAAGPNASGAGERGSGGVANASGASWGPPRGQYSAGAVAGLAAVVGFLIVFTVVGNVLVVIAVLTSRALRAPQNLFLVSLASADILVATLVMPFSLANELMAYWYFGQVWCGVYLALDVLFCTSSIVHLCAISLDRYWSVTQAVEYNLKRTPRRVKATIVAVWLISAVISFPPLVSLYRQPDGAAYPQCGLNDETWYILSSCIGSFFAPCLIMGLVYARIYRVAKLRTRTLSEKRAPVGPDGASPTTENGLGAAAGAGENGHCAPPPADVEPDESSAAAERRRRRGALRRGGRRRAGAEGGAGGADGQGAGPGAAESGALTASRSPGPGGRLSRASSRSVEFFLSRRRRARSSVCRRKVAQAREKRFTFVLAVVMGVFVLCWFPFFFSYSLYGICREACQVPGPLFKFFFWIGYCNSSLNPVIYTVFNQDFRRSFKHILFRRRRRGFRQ
Test [9] in a line: inhibitors of larval lipid processing in zebrafish, primary screen, whole organism, PED6 fluorescence, gall bladder and intestine (AID 686;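 active = a full or partial loss of lipid-probe fluorescence in the fish gall bladder, intestine or both, judged by eye; inactive = no fluorescence loss, or compound toxic to the fish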;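 also: larvae 5 to 7 days old with five fish per well; signal comes from phospholipase A2 cleavage of quenched PED6 carried via bile; overnight exposure to compound and PED6 before scoring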). To be noted: Zebrafish larvae PED6 lipid processing, fluorescence scoring; screened at 20 µM (by protocol).
Test [10] in a line: loss of swimming-algae plug formation – whole organism, Chlamydomonas reinhardtii, WT vs cilia-less mutant, absorbance, 96-well, primary screen (AID 463189;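 active = inhibition at or above 50% relative to wild type and mutant plate controls; inactive = inhibition below 50%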;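 also: 0% = wild type cc124 cells in DMSO and 100% = ciliumless bld1 mutant cells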). To be noted: Chlamydomonas reinhardtii gravitaxis, OD600 absorbance, 2 days; at 10 µM; stronger effect = higher value.
Test [11] can be described thus: blockers of RIG-like receptor reporter activation – cell-based, Sendai virus stimulus, luciferase, 10K MLSCN set, TLR/RLR signaling modifier project, primary screen (AID 602276;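 active = inhibition at or above 50% at 10 µM; inactive = inhibition below 50%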;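 also: firefly luciferase from ISG56 promoter only with Renilla not read in this screen; 0% = Sendai virus plus DMSO and 100% = medium plus DMSO without virus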). To be noted: HEK293 RL24 IRF3 luciferase reporter, at 10 µM, stronger effect = higher value.
A short description of test [12]: TLR3 IRF3 reporter activation blockers – cell-based, poly I:C stimulus, luciferase, 10K MLSCN set, primary screen (AID 602277). Particulars: HEK293-TLR3 RL24 IRF3 luciferase reporter, at 10 µM, stronger effect = higher value. In general terms: In a reporter assay the amount or activity of a reporter protein is the signal.
Where [13] appears, read: measured here: cell density z-score.
[14] abbreviates: measured here: nuclear c-Myc green intensity z-score.
The mark [15] stands for this setting: measured here: nuclear pErk red intensity z-score, stronger effect = higher value.

Active and inactive are the calls of the source.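 The calls were made as follows, unless noted: active = inhibition of the reporter signal at or above 50%; inactive = inhibition below 50%.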

Sequence of Voltage-gated potassium channel subunit beta-2 (Rattus norvegicus) (P62483 whole entry, looked up): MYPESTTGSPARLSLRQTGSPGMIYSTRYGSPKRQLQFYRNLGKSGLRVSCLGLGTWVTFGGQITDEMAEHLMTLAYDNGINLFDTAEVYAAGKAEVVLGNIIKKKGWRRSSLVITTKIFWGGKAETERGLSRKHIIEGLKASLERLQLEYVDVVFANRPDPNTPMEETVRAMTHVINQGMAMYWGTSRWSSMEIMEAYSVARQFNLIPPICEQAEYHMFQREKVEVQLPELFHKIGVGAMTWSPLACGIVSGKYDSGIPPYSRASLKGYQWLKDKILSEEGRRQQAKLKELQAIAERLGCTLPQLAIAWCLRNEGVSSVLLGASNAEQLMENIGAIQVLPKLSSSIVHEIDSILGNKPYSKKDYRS

On to `CC(=O)O[C@]1(C(C)=O)CC[C@H]2[C@@H]3C[C@H](C)C4=CC(=O)CC[C@]4(C)[C@H]3CC[C@@]21C`, for which the cell count in test [1] was determined as 605. Also, the inhibition (as a rule, the change of the read-out against control, counted positive when it falls) was 2.3% (inactive) in [1]; -47.8% (inactive) in test [3]; 12.4% (inactive) in [5]; -2.6% (inactive) in test [10]; 8.39% (inactive) in test [11]; 46.7% (inactive) in [12]. In test [2], the inhibition of aggregation is 0.3% (inactive). Further, the values for the nuclei count in test [2] and in [3] were 94.8% and 119%, respectively. Moreover, the z-score in test [4] (setting [13]) is 1.33; in test [4] (setting [14]) it was -0.458; in [4] (setting [15]), 0.835. Besides, the fluorescence slope in [6] is -0.521 (inactive). Besides, the NADPH fluorescence slope in test [7] was -6e-06 (inactive). For the same compound, the slope in [8] was 0.00379 (inactive). For the same compound, in test [9], the outcome was inactive.
Take `CC1(C)O[C@@H]2C[C@H]3[C@@H]4C[C@H](F)C5=CC(=O)CC[C@]5(C)[C@H]4[C@@H](O)C[C@]3(C)[C@]2(C(=O)CO)O1`: in test [1], the cell count was 547. Besides, the inhibition in test [1] is -0.5% (inactive); in test [3], 1.2% (inactive); in [5], -2.46% (inactive); in [10] it was 6.62% (inactive); in [11], -7.22% (inactive); in test [12] it was 22% (inactive). In addition, in [2], the inhibition of aggregation was -27.2% (inactive). The results for the nuclei count in test [2] and in test [3] were 54.1% and 102%, respectively. Moreover, the z-score in test [4] (setting [13]) is -0.857; in test [4] (setting [14]), -0.0426; in [4] (setting [15]), 0.461. In addition, in test [6], the fluorescence slope is -0.476 (inactive). The NADPH fluorescence slope in test [7] was -9e-05 (inactive). Further, in test [8], the slope is 0.00483 (inactive). Further, the call in test [9] was inactive.
As for `CCCCN(CCCC)CCCOC(=O)c1ccc(N)cc1`, the cell count in [1] was 680. Besides, the inhibition is -1.8% (inactive) in [1]; -60.2% (inactive) in [3]; -4.44% (inactive) in test [5]; 12.6% (inactive) in [10]; -12.8% (inactive) in [11]; 56.3% (active) in test [12]. In addition, the inhibition of aggregation in test [2] is 7.7% (inactive). The values for the nuclei count in [2] and in [3] were 97.6% and 130%, respectively. For the same compound, the z-score in test [4] (setting [13]) was -0.857; in test [4] (setting [14]), -0.989; in test [4] (setting [15]) it was 0.993. Moreover, the fluorescence slope in test [6] was -0.511 (inactive). Also, in test [7], the NADPH fluorescence slope was -5.7e-05 (inactive). For the same compound, the slope in [8] was 0.00529 (inactive). For the same compound, the result in [9] was inactive.
In the case of `Nc1ccc(S(=O)(=O)NC(=O)c2ccccc2)cc1`, the cell count in test [1] turned out to be 544. In addition, the inhibition in [1] is 2.5% (inactive); in [3] it was -116% (inactive); in [5] it was 14.6% (inactive); in test [10], 5.05% (inactive); in test [11], 21.8% (inactive); in [12], 34.4% (inactive). In test [2], the inhibition of aggregation was 17.5% (inactive). In addition, the nuclei count in test [2] was found to be 94.6%; in test [3] it was 110%. The z-score in test [4] (setting [13]) was -1.45; in test [4] (setting [14]) it was 0.254; in [4] (setting [15]), 0.397. The fluorescence slope in [6] was -0.517 (inactive). Also, the NADPH fluorescence slope in [7] is -5.5e-05 (inactive). For the same compound, the slope in [8] was 0.00537 (inactive). In addition, in test [9], the call was inactive.
For the compound `CCCCC(=O)O[C@]1(C(=O)CO)CC[C@H]2[C@@H]3CCC4=CC(=O)CC[C@]4(C)[C@H]3[C@@H](O)C[C@@]21C`, in test [1], the cell count stood at 559. Besides, the inhibition in test [1] was -9.3% (inactive); in [3] it was -73.8% (inactive); in [5] it was -0.493% (inactive); in test [10], 15.5% (inactive); in [11], -1.27% (inactive); in test [12] it was 57.4% (active). Also, the inhibition of aggregation in [2] is -2.8% (inactive). In addition, the values for the nuclei count in [2] and in test [3] were 44.6% and 120%, respectively. Further, the z-score in [4] (setting [13]) is -0.284; in [4] (setting [14]), -0.0177; in [4] (setting [15]), 0.0777. Moreover, in test [6], the fluorescence slope was -0.554 (inactive). In addition, in test [7], the NADPH fluorescence slope is -4.6e-05 (inactive). Besides, the slope in test [8] is 0.00469 (inactive). The compound was classed as inactive in test [9].

Values taken from PubChem BioAssay.
